From the supplement of paper PMC11417369
In all, about 25,000 sequences were measured (“ln(normalized median fluorescence intensity)”: median about 7.1, highest 2% from about 10 on). Shown is part of a subset that was picked to be rich in the highest values.

system: PfSIP2 AP2 domain 1 (GST-tagged); assay: gcPBM binding intensity (ln(normalized median fluorescence intensity)); higher = stronger DNA binding
In short: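 Plasmodium falciparum DNA-binding domains carrying a GST tag were expressed in E. coli and applied for 1 h, at about 25 μg on average, to an Agilent 4 × 180k array. The array held primer-extended double-stranded 36-bp intergenic genomic probes together with negative controls, and binding took place in 1× PBS with 1% milk, 0.2 mg/ml BSA, 0.5% salmon testes DNA and 0.03% Triton X-100. An Alexa488 anti-GST antibody detected bound protein, and the array was scanned at 488 nm. Binding intensity is taken as the highest Masliner-normalised natural-log median intensity across replicate spots of either probe orientation.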

Sequence	gcPBM binding intensity (ln)
TATATTTGAAATATATGTACTTATAATACAGTTTAA [XGTACX_site8039]	6.94
TTTTTTTTTTGATGTTGTACATATATATTATATATA [XGTACX_site6377]	7.17
CGAAATCATATGTACACACACATATATATATATATA [CACACA_site2151]	9.32
GCAATTTTTTTTAAGAGTACTAATATATTATAGTGG [XGTACX_site7316]	7.11
ATATTATAATTGAAGGTGCAAAATGTAATATAGATA [GTGCAC_site9661]	10.6
GTATATAATATTAGTGCACACACAAAAATGTACTAA [CACACA_site8112]	10.9
TATTTTTTTACATATTGTACATAATATAAAACTTAC [XGTACX_site8273]	7.17
ATACTTTTATTTTTGGTGCATATATCATGTAGACGT	10.2
TATATATTTTTATGTGTGCACTGTTTCATAAAAGAA	10.9
TTTTTTAGATTACATAAATATAAATATAAATATATA [GTGCAC_negctrl_site459]	6.68
ATTTCCCCAACGTGGGTGCATATATTTATGTGTGAA [GTGCAC_site9439]	11.1
TTTATATCATTTCTTAAAAAAAAGGAGGTAATAGAC [TGCATGCA_negctrl_site555]	8.44
TATTAGTCGAATGATGTACACACATACAAAACATTT [CACACA_site9331]	6.96
CGAACTGCACTTTTTAGTACTTAATAATTATTTTTT [XGTACX_site2446]	8.47
TACAAATATATAAAATGTACATATATATACATATTA [XGTACX_site3029]	6.92
TTTTTTAAAAGAAAATAAAAAATAAGCATAATATGA [CACACA_negctrl_site1574]	7.06
GGAGCACCCAGACACACACACACATATATATATATA [CACACA_site336]	9.19
ATGAATATAATGAAGTGTACATAAAAATAATAAATA [XGTACX_site2481]	7.11
AAAAAAAAAACAAATACACACGCACCCAAAAAAAAA [CACACA_site8166]	10.1
AATCAAAGCCCACATACACACACATATATATATATA [CACACA_site7987]	9.39

Sequence	gcPBM binding intensity (ln)
TAGGTACATAAATTGGTGCAAAGTGTACATATATAT	9.97
TATGTGCACCCATGTACATGCGGACATATGTTATAT [TGCATGCA_site383]	12
ACCTATGTATATTATACACACTCCAAACTATTATTT [CACACA_site1817]	7.19
TTGTATATATTTCCTTGTACGTAATAATTCTTATTG [XGTACX_site3938]	7.19
ATATGGATTATACATACATGCATACATACATACATA [TGCATGCA_site475]	7.1
ATTTTTTTTTTTTTTTTAAGACAAACTCTTAATTTA [CACACA_negctrl_site1389]	6.78
ATAATGTAAAAGTAAACACACACATATATATATACA [CACACA_site8793]	7.06
TATTAAATTTATCGGAGTACATTTAAATGTATATAC [XGTACX_site7975]	7.13
TGGCTTATTCAGAAATGTACACATATAAATATATAT [XGTACX_site3765]	7.11
TTTTTTTTTTTTTTTTGTCCGTACTGCTTTGTGTTT [XGTACX_site3687]	6.99
AATTTGGTGTGTGTAAAAGTATGTGTCTATATTTAT [GTGCAC_negctrl_site166]	7.11
TATGAAGTACACAATACACACTAATTATATATAAAT [CACACA_site5444]	6.91
ATGAAATATTTATTTGTGCACTTAATTTGTTGGAAA	10.4
AGGTGTCATAGATGCACACAAAAGTAACACGCACCT [CACACA_site4418]	9.65
TTTTATATTCCACAAAAAATTATATAATAATAGAAC [CACACA_negctrl_site1741]	7.26
AAAATCTAATATAATGCACACATAAAAAAAAATCAA [CACACA_site9211]	7.52
AAAAAAAAAAAAGATACACACAAAAATGGATATATA [CACACA_site7069]	6.77
AATATAATATAATGCACACATAAAAAAAAAAAAATC [CACACA_site1303]	7.43
TACATCATCTATAAGGTGCATTTTAGTTCTATTAAA	10.8
ATATTTAAAGAATAAGTGCAAAATGTAATTAATTTT [GTGCAC_site9901]	7.91

Sequence	gcPBM binding intensity (ln)
CTATGCATTTATAGTGCATGTAAAATATAAGATAAT [TGCATGCA_site71]	10.3
CTTTTAAATTATTTTTGTACATAATTATATATATAT [XGTACX_site4128]	8.44
TTAAGTAGTACATACACACACATATACAAAAAGAAA [CACACA_site3972]	7.3
ATGTCATAAATGTACGCACACATACATAAACATATA [CACACA_site4530]	7.33
GCACATTTTTTTATCACACATATAATTACAATATAA [CACACA_site5585]	7.74
TTATTTTTAATATCGGTGCAACAAAAAGGAAAAGAT [GTGCAC_site9482]	9.64
AAATAAATAAATAGAGTGCATATATATATATATTTT	8.61
TATAAGAGGATATATACACACAAAAATATGTACAGT [CACACA_site6885]	7.07
TATACAATATAAAATACACACGCACCCAAAAAAAAA [CACACA_site9174]	10.4
ATAAATTTTTAAAAATATGAATTATGTAATTTGTGA [CACACA_negctrl_site1621]	6.92
ATGTTATATATGTATTGTACGTATTTTGTATATTAT [XGTACX_site6607]	7.4
ATGAATAAATTAAAAATGCACACTTTGATGGGTACA [CACACA_site2157]	7.46
TAATATGAAAAGTGTACACACGCACAGACAAAAAAA [CACACA_site5594]	7.33
TAAATATAACAGAATAATATGTGGATTAATAAATGA [CACACA_negctrl_site438]	6.81
TATGTTTACATATACGTGCACATGAATGTATACATT [GTGCAC_site9894]	9.69
ATATATTTTTTTTTTTGTACGTATATTTATATAATT [XGTACX_site8719]	7.1
AAAATGAACAGACACACACACATATTTATATTTATA [CACACA_site7182]	6.96
ATATCAATTTTTGGTGGTACGTAGGAAGTTTCAGAA [XGTACX_site6881]	7.4
